# Results taken from PubChem BioAssay AID360 (National Center for Advancing Translational Sciences (NCATS), 2006).
# Out of some 48,000 compounds screened, about 550 (1.1%) were called active. Not shown: some 4% with an inconclusive outcome. Cut-off read from the data, not from the text of the source: active = potency below about 15 µM; inconclusive = mostly about 16 µM to 33 µM; inactive = weaker than that. Many of the other results were omitted from the sample, so actives are more common in it than they were.
# Target: Lysosomal acid glucosylceramidase (Homo sapiens) (UniProt P04062)
# Assay: Glucocerebrosidase;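 note: the screen sought inhibitors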
# Conditions: purified enzyme, resorufin glucoside fluorescence (screen aimed at inhibitors), 20 min
# In short: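 Normal human glucocerebrosidase (0.2 nM final) was assayed with resorufin β-D-glucopyranoside (30 uM final) in 50mM citric acid/KH2PO4, 10mM sodium taurocholate, 0.01% tween-20, pH 5.9. Compounds were titrated; fluorescence (Ex 548, Em 600) read after 20 min at RT.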
# Potency is the fitted concentration of half-maximal effect.
# Lysosomal acid glucosylceramidase (Homo sapiens), sequence (P04062 whole entry, looked up): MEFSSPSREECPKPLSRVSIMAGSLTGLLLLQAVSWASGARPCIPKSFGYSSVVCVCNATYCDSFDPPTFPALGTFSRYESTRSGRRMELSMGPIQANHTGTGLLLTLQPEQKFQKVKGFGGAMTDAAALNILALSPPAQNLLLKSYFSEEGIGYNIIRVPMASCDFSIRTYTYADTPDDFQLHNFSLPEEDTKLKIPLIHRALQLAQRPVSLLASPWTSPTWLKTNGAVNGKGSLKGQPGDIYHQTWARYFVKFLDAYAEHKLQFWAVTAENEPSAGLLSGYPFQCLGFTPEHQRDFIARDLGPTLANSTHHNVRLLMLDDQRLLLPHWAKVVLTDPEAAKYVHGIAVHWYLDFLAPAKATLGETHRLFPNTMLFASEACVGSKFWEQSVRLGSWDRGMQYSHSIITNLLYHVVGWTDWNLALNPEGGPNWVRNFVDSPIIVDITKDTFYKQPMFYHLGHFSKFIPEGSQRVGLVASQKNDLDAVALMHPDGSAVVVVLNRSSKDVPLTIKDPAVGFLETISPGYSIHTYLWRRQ
row,SMILES,Potency
1,O=S(=O)(Nc1ccccc1N1CCOCC1)c1ccc(Cl)s1,> 76.9 µM (inactive)
2,O=C(Nc1ccccc1C(F)(F)F)c1cc(-c2ccc(O)cc2)on1,13.4 µM (active)
3,CCN1C(=O)/C(=C\N2CCN(c3ccccc3)CC2)SC1=S,70.4 µM (inactive)
4,COC(=O)c1ccc2c(=O)n(CC3CCCO3)c(=S)[nH]c2c1 (configuration not stated),> 76.9 µM (inactive)
5,COc1ccc(-c2ccc(-c3noc(-c4ccncc4)n3)c(OC)n2)cc1,> 76.9 µM (inactive)
6,COc1ccc(OC)c(NC(=O)CSc2nc3cccnc3n2C)c1,> 76.9 µM (inactive)
7,COc1ccc2[nH]c(=O)c(CN(Cc3nnnn3CCc3ccccc3)CC3CCCO3)cc2c1 (configuration not stated),35.8 µM (inactive)
8,Cc1ccc(OCC(=O)Nc2ccc(-c3nc4ncccc4o3)cc2)cc1,> 76.9 µM (inactive)
9,CC(=O)N1CCN(c2ccc(NCc3ccc(C(C)C)cc3)cc2)CC1,7.71 µM (active)
10,CCn1c2c(c3ccc(OC)cc31)CCCC2=O,> 76.9 µM (inactive)
11,CC(C)(C)NC(=O)Cn1nnc(-c2ccccc2Cl)n1,15.2 µM (active)
12,CC(Sc1nncn1C)C(=O)Nc1ccccc1-c1ccccc1 (configuration not stated),> 76.9 µM (inactive)
13,CCOc1ccc(NC(=O)N2CCN(CC)CC2)cc1,11.1 µM (active)
14,Cc1ccc(S(=O)(=O)N(C)CC(=O)N2CCc3ccccc32)cc1,> 76.9 µM (inactive)
15,Cc1noc(C)c1COC(=O)Cn1c(C)nc2ccccc21,> 76.9 µM (inactive)
16,Cc1cccc(NC(=O)COc2ccccc2C)n1,> 76.9 µM (inactive)
17,Cc1cc(C(=O)COC(=O)CCCN2C(=O)c3ccccc3C2=O)c(C)n1C,> 76.9 µM (inactive)
18,CCOC(=O)c1cnc(-n2nc(C)cc2C)nc1-n1nc(C)cc1C,> 76.9 µM (inactive)
19,CCN(CC)C(=O)CCC(=O)Nc1ccc(C(=O)OC)cc1,> 76.9 µM (inactive)
20,O=C(NC1CCCCC1)c1ccc2c(=O)n(CC3CCCO3)c(=O)[nH]c2c1 (configuration not stated),6.37 µM (active)
21,COCc1nnc(NC(=O)CS(=O)(=O)Cc2ccccc2)s1,> 76.9 µM (inactive)
22,Cc1nc(SCC(=O)Nc2cc(C)on2)c2c(C)c(C)sc2n1,> 76.9 µM (inactive)
23,CCc1c(C)nc(N)n2c(SCC(=O)N3CCN(c4ccccc4)CC3)nnc12,> 76.9 µM (inactive)

row,SMILES,Potency
1,Cc1ccc(-n2c(N)c(C(=O)N3CCOCC3)sc2=S)c(C)c1,> 76.9 µM (inactive)
2,O=C(c1ccccc1-c1ccccc1)N1CCOCC1,> 76.9 µM (inactive)
3,Cc1noc(C)c1C(=O)NC(C)c1ccc2c(c1)OCO2 (configuration not stated),> 76.9 µM (inactive)
4,CCOC(=O)CCC(=O)OCC(=O)NC(C)C1CC2CCC1C2 (configuration not stated),> 76.9 µM (inactive)
5,COc1ccc(C2C3=C(CC(C)(C)CC3=O)Oc3ncn4nc(-c5cccnc5)nc4c32)cc1OC (configuration not stated),> 76.9 µM (inactive)
6,CC(C)[C@H](NC(=O)Nc1ccc(S(N)(=O)=O)cc1)C(=O)O,> 76.9 µM (inactive)
7,COc1ccc(N2CCN(C(=O)CSc3nnc4ncccn34)CC2)cc1,> 76.9 µM (inactive)
8,CCC(=O)Nc1ccc(C(=O)CSc2nnc(CNc3ccc(Cl)cc3)o2)cc1OC,> 76.9 µM (inactive)
9,COc1ccc(C(c2nnnn2Cc2cccs2)N2CCN(c3ccccc3)CC2)cc1OC (configuration not stated),> 76.9 µM (inactive)
10,O=C(O)C1CC(=O)N(Cc2cccnc2)C1 (configuration not stated),> 76.9 µM (inactive)
11,CCOC(=O)c1c(C)[nH]c(C(=O)NCc2ccccc2OC)c1C,> 76.9 µM (inactive)
12,N#Cc1c(N)sc2c1CCN(C(=O)OCc1ccccc1)C2,> 76.9 µM (inactive)
13,COc1c(C)cccc1C(=O)Nc1cc(Cl)ccc1N1CCOCC1,> 76.9 µM (inactive)
14,CCCCC(=O)Nc1ccc(C(=O)NCCCn2ccnc2)cc1,5.11 µM (active)
15,COc1ccc(N2CCN(CCNC(=O)CCN3C(=O)COc4ccccc43)CC2)cc1,> 76.9 µM (inactive)
16,Cc1cc(-n2nc(C)cc2C)n2ncc(-c3ccccc3)c2n1,> 76.9 µM (inactive)
17,Cc1nc(SCC(=O)Nc2cc(C)on2)c2c3c(sc2n1)CCCC3,15.3 µM (active)
18,Cc1cc(=O)cc(C)[nH]1,> 76.9 µM (inactive)
19,CC(C)C(c1nnnn1C1CCCC1)N1CCN(c2ccccc2F)CC1 (configuration not stated),45 µM (inactive)
20,O=C(CN1CCN(c2nc(-c3ccccc3)cs2)CC1)NCc1ccc2c(c1)OCO2,> 76.9 µM (inactive)
21,CCOc1cc(N2CCOCC2)c(OCC)cc1NC(=O)COc1cccc2cccnc12,> 76.9 µM (inactive)
22,Cc1ccc(C)c(NS(=O)(=O)c2cc(Br)cnc2N)c1,15.2 µM (active)
23,CCOC(=O)CSc1nnc(CNc2nc(-c3ccccc3)cs2)n1C,> 76.9 µM (inactive)

row,SMILES,Potency
1,CCCc1nnc(NC(=O)CN2C(=O)c3ccccc3S2(=O)=O)s1,> 76.9 µM (inactive)
2,CC(Oc1ccc(Cl)cc1)C(=O)Nc1ncccn1 (configuration not stated),> 76.9 µM (inactive)
3,CNC(=O)c1nnn(-c2ccccc2)c1C(=O)NC,> 76.9 µM (inactive)
4,COc1cccc(C2/C(=C(/O)c3ccncc3)C(=O)C(=O)N2CCCN(C)C)c1 (configuration not stated),> 76.9 µM (inactive)
5,Cc1ccc(CNC(=O)CCCNC(=O)c2ccc(Cl)cc2)n1C,> 76.9 µM (inactive)
6,CCNc1nc(N)nc(Oc2ccc(OCC)nn2)n1,> 76.9 µM (inactive)
7,O=C(CSc1n[nH]c(-c2cccnc2)n1)Nc1ccnc2ccccc12,> 76.9 µM (inactive)
8,Cc1ccc(S(=O)(=O)N2CCOCC2)cc1C(=O)NCc1ccc(F)cc1,> 76.9 µM (inactive)
9,CCOC(=O)c1c(C)nc(-c2ccccc2)nc1NC(=O)C(C)C,> 76.9 µM (inactive)
10,CCn1c(SCC(=O)c2ccc(Cl)s2)nnc1-c1cccs1,> 76.9 µM (inactive)
11,O=C(Cn1c(-c2ccc(Cl)cc2)noc1=O)N1CCN(c2ccccc2F)CC1,> 76.9 µM (inactive)
12,Fc1ccc(-c2nnc3sc(-c4ccc5c(c4)OCO5)nn23)cc1,> 76.9 µM (inactive)
13,Cc1ccc2c(NC(=O)C3CC3)cccc2n1,> 76.9 µM (inactive)
14,CC(C)(C)c1nc(NCC2CCCO2)c2nnn(Cc3ccccc3)c2n1 (configuration not stated),> 76.9 µM (inactive)
15,O=C(C1=C(O)C(=O)N(Cc2ccccc2)C1c1cccnc1)c1ccco1 (configuration not stated),> 76.9 µM (inactive)
16,COc1ccc(N2CCN(Cc3cc(=O)oc4ccc5ccccc5c34)CC2)cc1,5.96 µM (active)
17,CN1CCN(c2nc3c(c(=O)[nH]c(=O)n3C)n2Cc2cccc3ccccc23)CC1,> 76.9 µM (inactive)
18,CCOc1ccc(CNC(=O)C2CCC(=O)N2C2CCCC2)cc1OC (configuration not stated),> 76.9 µM (inactive)
19,O=C1NC(c2cc3c(cc2Cl)OCO3)Oc2ccccc21 (configuration not stated),> 76.9 µM (inactive)
20,C/C(O)=C\c1nc(=O)c2c(C)cc(C)nc2n1-c1ccccc1,> 76.9 µM (inactive)
21,CCc1nnc(NC(=O)C2CCCN2S(=O)(=O)c2ccccc2)s1 (configuration not stated),> 76.9 µM (inactive)
22,CN1CCC2(CC1)NC(=O)NC2=O,> 76.9 µM (inactive)
23,COc1ccc(S(=O)(=O)N2CCN(c3ncnc4c(-c5ccccc5)nsc34)CC2)cc1,> 76.9 µM (inactive)

row,SMILES,Potency
1,O=C(NCCCNC(=O)NC1CCCCC1)NC1CCCCC1,> 76.9 µM (inactive)
2,CCc1nnc(NS(=O)(=O)c2ccc(NS(=O)(=O)c3ccccc3)cc2)s1,> 76.9 µM (inactive)
3,COc1cccc(-c2nnc(N(C)C(=O)c3ccno3)s2)c1,> 76.9 µM (inactive)
4,CC(=O)N1CSCC1C(=O)O (configuration not stated),> 76.9 µM (inactive)
5,Cc1ccc(C(C(=O)NC2CCCC2)N(Cc2ccco2)C(=O)CCC(=O)Nc2ccccn2)cc1 (configuration not stated),> 76.9 µM (inactive)
6,Cc1ccc(S(=O)(=O)N2CCN(C(=O)CCC(=O)NC3CCCc4ccccc43)CC2)cc1 (configuration not stated),> 76.9 µM (inactive)
7,Cc1ccc(C(=O)CSc2nnc(Cn3nnc4ccccc43)n2C)cc1,> 76.9 µM (inactive)
8,COC(=O)C(CC(=O)Nc1cc(C)ccc1C)Nc1ccccc1OC (configuration not stated),> 76.9 µM (inactive)
9,Cc1nc2c(-c3ccccc3)c(C)[nH]n2c(=O)c1Cl,5.44 µM (active)
10,Cc1cc(Cl)c(S(=O)(=O)NCCC(=O)O)cc1OCC(N)=O,> 76.9 µM (inactive)
11,CCOC(=O)c1c(C)[nH]c(C)c1C(=O)CSc1nc(N)cc(N)n1,> 76.9 µM (inactive)
12,O=C(O)CCC(=O)N(Cc1ccco1)c1nc(-c2ccccc2)cs1,> 76.9 µM (inactive)
13,CCOc1ccc(NC(=O)Nc2cc(C)on2)cc1,> 76.9 µM (inactive)
14,Cc1ccc(C(C(=O)NCc2ccco2)N(CC2CCCO2)C(=O)Cn2nnc3ccccc32)cc1 (configuration not stated),> 76.9 µM (inactive)
15,CCCn1c(SCC(=O)Nc2c(C)cccc2C)nnc1C(C)C,> 76.9 µM (inactive)
16,COc1ccc(-n2nnnc2SCC(=O)c2ccc(OC)c(OC)c2)cc1,> 76.9 µM (inactive)
17,COC(=O)c1ccccc1NC(=O)CSc1ccccn1,> 76.9 µM (inactive)
18,Cc1nc2nc(COc3ccccc3)[nH]n2c(=O)c1C,> 76.9 µM (inactive)
19,CCn1c(SCC(=O)Nc2cc(C)c(Cl)cc2OC)nnc1-c1ccco1,> 76.9 µM (inactive)
20,Cn1c(=O)[nH]c(=O)c2c1nc(N1CCCCCC1)n2CC(=O)c1ccccc1,> 76.9 µM (inactive)
21,COc1cccc2cc(C(C)N(CCCN3CCOCC3)C(=O)Nc3ccc(Cl)cc3)oc12 (configuration not stated),9.17 µM (active)
22,Fc1ccc(Cn2nnnc2C(c2cccs2)N2CCCCCC2)cc1 (configuration not stated),> 76.9 µM (inactive)
23,Cc1cccc(-n2c(N)cc(=O)nc2SC(C)C(=O)NC2CCCCC2)c1 (configuration not stated),> 76.9 µM (inactive)
